This passage reports activity (protection/inhibition) results from PubChem BioAssay AID651871 (Sanford-Burnham Center for Chemical Genomics, 2012).

Where “and” joins values, the source holds several entries; their conditions need not be identical. Identical values can stand only once.

For this experiment, the system named is H9c2. The experiment can be described thus: cardiomyocyte survival under oxidative or metabolic stress – cell-based, panel, H9c2 and HL-1, ATP luminescence, set 2, SAR follow-up (AID 651871).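 Note: cells exposed to stressor for 2 h before ATP readout; reference of the scale not given here.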 The following applies: H9c2/HL-1 cardiomyocytes, 2-deoxyglucose stress, with 2-deoxyglucose; run 11, at 79 µM (top of the series).
In the case of `COc1ccc2nc(-c3cc(OC)c(OC)c(OC)c3)cc(C(=O)NCC(=O)Nc3ccc(C(C)=O)cc3)c2c1`, the activity (protection/inhibition) worked out at 68.6%.

Turning to `CCOC(=O)c1cccc(NC(=O)CNC(=O)c2cc(-c3cc(OC)c(OC)c(OC)c3)nc3ccccc23)c1`, the activity (protection/inhibition) worked out at 112%.

For `COc1ccc2c(c1OC)C(=O)N1c3ccccc3C(=O)N(Cc3cccc(Cl)c3Cl)C21` (stereo not drawn), the activity (protection/inhibition) is 89.7% and 82.5% and -2.54%.
